# Experimental data published in PubChem BioAssay.
# Values joined by “and” are separate entries in the source; they are usually repeats but may differ in a detail not shown here. Equal entries are not always repeated. Inconclusive results are not listed. Where a structure was tested more than once in an assay, its records may differ in their call. Active and inactive are the calls of the source.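 Rule for the calls, unless noted: active = z-score of at least 1.8 in each of two replicates, scored against plate mean and spread of sample wells; inactive = the rest.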
# How the values were obtained:
# [1] = Wnt pathway potentiators raising nuclear beta-catenin – imaging, WNT3A-conditioned medium, mouse C2C12, NPC library, primary screen (AID 1117326; in the data active = nuclear beta-catenin stimulation mostly above about 4.2%, no sharp cut-off; inactive = mostly below about 10%; note: reference of the scale not given here); settings: stronger effect = higher value
# [2] = stimulators of insulin release from INS-1E, primary screen, cell-based, 5 mM glucose, NPC library (AID 1117329;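 active = compound raises insulin release from rat beta cells at 5 mM glucose, no numeric limit stated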; note: reference of the scale not given here); settings: rat INS-1E insulin secretion, at 10 µM, stronger effect = higher value
# [3] = growth inhibition of GSK3B-pretreated HCT116 cells – cell-based, CellTiter-Glo, 0.2 to 20 µM (AID 1117336;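 active = compounds lowering colon cancer cell viability after pretreatment blocking the GSK3B kinase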); settings: HCT116 viability after GSK3B inhibitor, at 20 µM, stronger effect = higher value
# [4] = inhibition of endothelial tube formation, primary screen, imaging, VEGF stimulated, CD31 staining, tube area, NPC library (AID 1117340;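 active = compound that reduces growth-factor-driven endothelial tube area in a mixed cell culture, no cutoff stated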); settings: VEGF-stimulated ADSC/ECFC co-culture, at 10 µM, stronger effect = higher value
# [5] = GLP1 release stimulators, primary, NCI-H716, NPC library (AID 1117341;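 active = compound raises GLP1 secretion from the human gut endocrine cells, with no numeric limit stated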; note: reference of the scale not given here); settings: NCI-H716 cells, at 10 µM, stronger effect = higher value
# [6] = HCT116 colon cancer cell growth inhibition, primary screen, CellTiter-Glo luminescence, NPC library (AID 1117342;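 active = compounds that lower survival of HCT116 colon cancer cells in the luminescence readout, no numeric limit stated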); settings: at 20 µM (top of the series)
# [7] = reduced SW480 viability measured with CellTiter-Glo, NPC library, primary (AID 1117343;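 active = compounds that lower viability of the colon cancer cells in the luminescence readout, with no numeric limit stated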); settings: CellTiter-Glo luminescence; at 20 µM (top of the series) unless noted
# [8] = NPC library primary testing for decreased DLD-1 cell viability via CellTiter-Glo (AID 1117346;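 active = compounds that lower survival of DLD-1 colon cancer cells in the luminescence readout, no cutoff given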); settings: DLD-1 viability, CellTiter-Glo luminescence; at 20 µM (top of the series)
# [9] = system: Aerobactin synthetase IucA (Klebsiella pneumoniae); assay: inhibition of K. pneumoniae IucA enzyme – biochemical, Tocris library, absorbance (AID 1345561; call rule not given here;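 note: 100% = enzyme without compound and 0% = no enzyme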); settings: purified IucA enzyme assay, absorbance (OD) read-out; stronger effect = lower value;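 tested at 8 µM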
# [10] = viability loss with induced miR-34 in A549 – imaging, A549 dox-inducible miR-34, nuclei and caspase counts, primary screen (AID 1347080;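 active = compounds whose cell count with miR-34 switched on is under 0.7 times the count with it off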); settings: A549 miR-34 inducible, Hoechst nuclei count, 48 h
# [11] = galactose survival enhancers in mitochondrial complex I cybrids – cell-based, galactose medium, ATP luminescence, primary screen (AID 1645843); settings: complex I mutant cybrid cells, 72 h, stronger effect = higher value;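 note: positive z means more ATP and so rescue of galactose-driven cybrid death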
# [12] = P. berghei load reduction in hepatocytes – cell-based, HepG2, luciferase luminescence, HepG2 viability, primary screen (AID 624349; in the data active = parasite load remaining mostly below about 12%, no sharp cut-off; inactive = mostly above about 10%;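 note: 100% = mean of DMSO negative control wells on the same plate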); settings: P. berghei liver stage in HepG2, luciferase luminescence, concentration not given here; parasite load remaining: stronger effect = lower value; viability: measured here: HepG2 viability without parasites
# [13] = MELAS cybrid and Rieske KO viability enhancers – cell-based, MELAS cybrids, Rieske KO mouse fibroblasts, CellTiter-Glo, primary screen (AID 1508586;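 active = mean z-score across replicates of 1.96 or higher in either the MELAS or the Rieske mutant cell line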;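 note: z relative to plate mean and SD of compound and empty wells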); settings: low glucose
# [14] = viability loss in pontine glioma line – cell-based, SU-DIPG-XVII, MIPE5.0, CellTiter-Glo, qHTS, dose response (AID 1347060; cut-off not given, nearly all actives have AC50 up to about 26 µM); settings: CellTiter-Glo ATP luminescence
# [15] = growth inhibition of DIPG cells – cell-based, MIPE5.0 library, qHTS (AID 1347068; cut-off not given, nearly all actives have IC50 up to about 30 µM); settings: SU-DIPG-XXV viability
# [16] = molecular target: NAD(+) hydrolase SARM1 (Homo sapiens) (UniProt Q6SZW1); assay: blocking NAD cleavage by SARM1 SAM-TIR – cell lysate, NAD-Glo luminescence (AID 1508614;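 active = compound whose remaining NAD level is above about 45 nM, limit read from the data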;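 note: higher remaining NAD means stronger inhibition of SARM1 NADase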); settings: SAM-TIR HEK293T lysate NADase, at 1 µM, stronger effect = higher value
# NAD(+) hydrolase SARM1 (Homo sapiens), sequence (Q6SZW1 whole entry, looked up): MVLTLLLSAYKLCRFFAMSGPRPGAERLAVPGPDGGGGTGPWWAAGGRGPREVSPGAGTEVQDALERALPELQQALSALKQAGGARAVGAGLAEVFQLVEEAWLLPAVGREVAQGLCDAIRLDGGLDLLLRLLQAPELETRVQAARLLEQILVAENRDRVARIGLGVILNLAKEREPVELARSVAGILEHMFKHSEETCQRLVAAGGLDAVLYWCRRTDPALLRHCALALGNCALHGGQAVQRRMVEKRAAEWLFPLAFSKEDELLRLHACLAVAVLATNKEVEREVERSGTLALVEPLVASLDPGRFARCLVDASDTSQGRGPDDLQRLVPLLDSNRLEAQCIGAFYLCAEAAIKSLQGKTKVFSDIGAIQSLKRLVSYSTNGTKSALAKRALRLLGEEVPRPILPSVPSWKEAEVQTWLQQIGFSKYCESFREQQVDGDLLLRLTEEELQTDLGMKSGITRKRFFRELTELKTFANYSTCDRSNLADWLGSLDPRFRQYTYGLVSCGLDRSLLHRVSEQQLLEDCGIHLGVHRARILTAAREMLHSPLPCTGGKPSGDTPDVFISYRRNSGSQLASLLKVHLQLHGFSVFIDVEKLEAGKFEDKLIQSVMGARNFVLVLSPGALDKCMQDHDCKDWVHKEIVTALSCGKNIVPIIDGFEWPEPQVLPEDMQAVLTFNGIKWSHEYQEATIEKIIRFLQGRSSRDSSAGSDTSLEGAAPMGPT
# [17] = viability loss in pontine glioma line – cell-based, JHH-DIPG-1, MIPE4.0, CellTiter-Glo, qHTS, dose response (AID 1347062; cut-off not given, nearly all actives have AC50 up to about 27 µM;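 note: cells exposed to compound for two days before readout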); settings: JHH-DIPG-1 viability, CellTiter-Glo ATP luminescence
# [18] = stronger effect = lower value, cell number ratio, induced over uninduced
# [19] = measured here: relative caspase fold change +Dox/-Dox
# [20] = measured here: total cells with miR-34 induction, stronger effect = lower value
# [21] = measured here: total cells without miR-34 induction
# [22] = MELAS cybrid survival, CellTiter-Glo 48 h, stronger effect = higher value
# [23] = Rieske KO mouse fibroblast survival, CellTiter-Glo 72 h
smiles,measurement,setting,value
CC[N+](CC)(CCNC(=O)C(=O)NCC[N+](CC)(CC)Cc1ccccc1Cl)Cc1ccccc1Cl,nuclear beta-catenin stimulation,[1]; at 10 µM,0.3% (inactive)
same,nuclear beta-catenin stimulation,"[1]; stimulation, at 2 µM",3.3%
same,insulin secretion stimulation,[2],0.9% (inactive)
same,viability decrease,[3],-14.5% (inactive)
same,tube area decrease,[4],-8.9% (inactive)
same,GLP1 secretion stimulation,[5],2.4% (inactive)
same,inhibition of viability,[6],2.83% (inactive)
same,viability decrease (inhibition),[7],6.4% (inactive)
same,viability decrease (inhibition),[8],-9.9% (inactive)
same,remaining activity,[9],122% (inactive)
same,fold change,[10]; [18],0.939 (inactive)
same,fold change,[10]; [19],1.05
same,cell count,[10]; [20],8990
same,cell count,[10]; [21],9570
same,z-score,[11],0.25 (inactive)
CCOC(=O)c1cnc2c(cnn2CC)c1NN=C(C)C,parasite load remaining,[12],33.1% (inactive)
same,viability,[12],68.5%
same,nuclear beta-catenin stimulation,[1]; at 10 µM,-1.1% (inactive)
same,nuclear beta-catenin stimulation,"[1]; stimulation, at 2 µM",1.4%
same,insulin secretion stimulation,[2],5.8% (inactive)
same,viability decrease,[3],-110% (inactive)
same,tube area decrease,[4],-6% (inactive)
same,GLP1 secretion stimulation,[5],0.7% (inactive)
same,inhibition of viability,[6],29.6% (inactive)
same,viability decrease (inhibition),[7],21.1% (inactive)
same,viability decrease (inhibition),[8],27.5% (inactive)
same,remaining activity,[9],115% (inactive)
same,fold change,[10]; [18],1 (inactive) and 0.89 (inactive) and 0.857 (inactive)
same,fold change,[10]; [19],1.06 and 0.8 and 1.84
same,cell count,[10]; [20],7810 and 7710 and 8880
same,cell count,[10]; [21],7780 and 8670 and 10400
same,z-score,[13]; [22],1.91
same,z-score,[13]; [23],2.39
same,z-score,[11],1.13 (inactive) and 2.63 (active) and 1.51 (inactive)
CN(C(=O)c1c(O)c2ccccc2n(C)c1=O)c1ccccc1,nuclear beta-catenin stimulation,[1]; at 10 µM,0.7% (inactive)
same,nuclear beta-catenin stimulation,"[1]; stimulation, at 2 µM",0.9%
same,insulin secretion stimulation,[2],4.4% (inactive)
same,viability decrease,[3],2.2% (inactive)
same,tube area decrease,[4],-6.9% (inactive)
same,GLP1 secretion stimulation,[5],0.6% (inactive)
same,inhibition of viability,[6],-2.7% (inactive)
same,viability decrease (inhibition),[7],1.1% (inactive)
same,viability decrease (inhibition),[8],-45.2% (inactive)
same,remaining activity,[9],121% (inactive)
same,outcome,[14],inactive
same,outcome,[15],inactive
same,fold change,[10]; [18],0.967 (inactive)
same,fold change,[10]; [19],0.749
same,cell count,[10]; [20],8780
same,cell count,[10]; [21],9070
same,z-score,[11],-0.335 (inactive)
COc1cc2c(cc1OC)[C@@H]1CC(=O)[C@@H](CC(C)C)CN1CC2,nuclear beta-catenin stimulation,[1]; at 10 µM,0.6% (inactive)
same,nuclear beta-catenin stimulation,"[1]; stimulation, at 2 µM",0.1%
same,insulin secretion stimulation,[2],-1.9% (inactive)
same,viability decrease,[3],-9.4% (inactive)
same,tube area decrease,[4],-10% (inactive)
same,GLP1 secretion stimulation,[5],-2.7% (inactive)
same,inhibition of viability,[6],21.4% (inactive)
same,viability decrease (inhibition),[7],2.6% (inactive)
same,viability decrease (inhibition),[8],5.2% (inactive)
same,remaining activity,[9],81.5% (inactive)
same,fold change,[10]; [18],0.993 (inactive)
same,fold change,[10]; [19],1.02
same,cell count,[10]; [20],8740
same,cell count,[10]; [21],8800
same,z-score,[11],0.105 (inactive)
Cc1ccc2c(c1)c1c3n2CCNC3CCC1 (stereo unspecified),parasite load remaining,[12],192% (inactive)
same,viability,[12],76.9%
same,nuclear beta-catenin stimulation,[1]; at 10 µM,3% (inactive)
same,nuclear beta-catenin stimulation,"[1]; stimulation, at 2 µM",2%
same,insulin secretion stimulation,[2],0.5% (inactive)
same,viability decrease,[3],-63.6% (inactive)
same,tube area decrease,[4],18.5% (inactive)
same,GLP1 secretion stimulation,[5],11.2% (inactive)
same,inhibition of viability,[6],44% (inactive)
same,viability decrease (inhibition),[7],73.4% (active)
same,viability decrease (inhibition),[8],29.4% (inactive)
same,remaining activity,[9],98.7% (inactive)
same,fold change,[10]; [18],0.931 (inactive) and 0.909 (inactive)
same,fold change,[10]; [19],0.816 and 0.659
same,cell count,[10]; [20],8540 and 8100
same,cell count,[10]; [21],9170 and 8920
same,z-score,[13]; [22],0.468 (inactive)
same,z-score,[13]; [23],-0.847
same,z-score,[11],-0.41 (inactive)
COc1ccc2c(c1OC)C(=O)O[C@@H]2[C@H]1c2c(cc3c(c2OC)OCO3)CCN1C,parasite load remaining,[12],89.7% (inactive) and 72.1% (inactive)
same,viability,[12],104% and 75.4%
same,nuclear beta-catenin stimulation,[1]; at 10 µM,3.5% (inactive)
same,nuclear beta-catenin stimulation,"[1]; stimulation, at 2 µM",0.1%
same,insulin secretion stimulation,[2],2% (inactive)
same,viability decrease,[3],55.6% (active)
same,tube area decrease,[4],4.1% (inactive)
same,GLP1 secretion stimulation,[5],-1.8% (inactive)
same,inhibition of viability,[6],46.2% (inactive)
same,viability decrease (inhibition),[7],90.4% (active)
same,viability decrease (inhibition),[8],2.7% (inactive)
same,remaining activity,[9],111% (inactive)
same,fold change,[10]; [18],0.961 (inactive) and 0.857 (inactive) and 1.04 (inactive)
same,fold change,[10]; [19],0.539 and 1.29 and 0.971
same,cell count,[10]; [20],6010 and 7290 and 6960
same,cell count,[10]; [21],6250 and 8520 and 6720
same,remaining NAD,[16],10 nM (inactive)
same,z-score,[11],0.555 (inactive) and 0.075 (inactive)
O=C1c2ccccc2S(=O)(=O)N1CCCCN1CCN(c2ncccn2)CC1,nuclear beta-catenin stimulation,[1]; at 10 µM,-1.2% (inactive)
same,nuclear beta-catenin stimulation,"[1]; stimulation, at 2 µM",1.3%
same,insulin secretion stimulation,[2],3.3% (inactive)
same,viability decrease,[3],-7% (inactive)
same,tube area decrease,[4],4.9% (inactive)
same,GLP1 secretion stimulation,[5],-1.9% (inactive)
same,inhibition of viability,[6],7.2% (inactive)
same,viability decrease (inhibition),[7],-2.4% (active)
same,viability decrease (inhibition),[8],-2.8% (inactive)
same,remaining activity,[9],111% (inactive)
same,fold change,[10]; [18],0.855 (inactive)
same,fold change,[10]; [19],1.78
same,cell count,[10]; [20],8330
same,cell count,[10]; [21],9750
same,z-score,[13]; [22],-0.295 (inactive)
same,z-score,[13]; [23],-0.0604
same,z-score,[11],0.135 (inactive)
COc1ccc(CCN(C)CCCN2CCc3cc(OC)c(OC)cc3CC2=O)cc1OC,nuclear beta-catenin stimulation,[1]; at 10 µM,1.2% (inactive)
same,nuclear beta-catenin stimulation,"[1]; stimulation, at 2 µM",0%
same,insulin secretion stimulation,[2],10.7% (inactive)
same,viability decrease,[3],-11.1% (inactive)
same,tube area decrease,[4],-12.6% (inactive)
same,GLP1 secretion stimulation,[5],7.6% (inactive)
same,inhibition of viability,[6],7.5% (inactive)
same,viability decrease (inhibition),[7],-4.7% (inactive)
same,viability decrease (inhibition),[8],12.1% (inactive)
same,remaining activity,[9],98.9% (inactive)
same,fold change,[10]; [18],0.903 (inactive)
same,fold change,[10]; [19],1.41
same,cell count,[10]; [20],8020
same,cell count,[10]; [21],8880
same,z-score,[11],-0.34 (inactive)
CC#C[C@]1(O)CC[C@H]2[C@@H]3CCC4=CC(=O)CCC4=C3[C@@H](c3ccc(N(C)C)cc3)C[C@@]21C,nuclear beta-catenin stimulation,[1]; at 10 µM,9.1% (inactive)
same,nuclear beta-catenin stimulation,"[1]; stimulation, at 2 µM",4%
same,insulin secretion stimulation,[2],1% (inactive)
same,viability decrease,[3],94.5% (active)
same,tube area decrease,[4],16.1% (inactive)
same,GLP1 secretion stimulation,[5],-3.8% (inactive)
same,inhibition of viability,[6],84.3% (active)
same,viability decrease (inhibition),[7],102% (active)
same,viability decrease (inhibition),[8],98.6% (active)
same,remaining activity,[9],115% (inactive)
same,AC50,[17],235 nM (active)
same,outcome,[15],inactive
same,z-score,[13]; [22],1.08 (inactive) and 0.356 (inactive)
same,z-score,[13]; [23],0.475 and 1.05
same,remaining NAD,[16],10 nM (inactive)
same,z-score,[11],0.48 (inactive) and -0.34 (inactive) and 0.325 (inactive)
